GLP1R ag – agonists of human GLP-1 receptor; P43220; HEK293 GLP-1R CRE-luciferase, luminescence, 4-6 h; cells express a hypersensitive GLP-1R form; Potency, µM (titrated, usually from 45.6 µM), most hits filed as activators; 380,000 compounds, 0.007% hits; AID 624172
Target sequence (P43220 whole entry, looked up): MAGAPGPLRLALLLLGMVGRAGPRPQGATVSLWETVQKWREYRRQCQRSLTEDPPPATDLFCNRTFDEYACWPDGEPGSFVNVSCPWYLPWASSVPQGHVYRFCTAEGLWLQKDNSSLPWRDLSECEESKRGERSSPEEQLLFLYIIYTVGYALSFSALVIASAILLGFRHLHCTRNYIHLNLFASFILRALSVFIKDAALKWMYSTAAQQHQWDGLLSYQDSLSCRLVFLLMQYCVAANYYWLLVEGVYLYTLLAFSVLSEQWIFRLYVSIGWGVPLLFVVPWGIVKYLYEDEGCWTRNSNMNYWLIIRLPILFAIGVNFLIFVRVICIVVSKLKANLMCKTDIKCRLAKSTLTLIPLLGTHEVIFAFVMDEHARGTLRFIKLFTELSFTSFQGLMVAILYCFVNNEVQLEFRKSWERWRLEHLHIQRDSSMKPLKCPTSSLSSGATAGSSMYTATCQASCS
uPA surface inh – cell surface uPA generation inhibition; cell surface uPA generation assay, qHTS; 330,000 compounds, 0.31% hits; Potency, µM (highest dose often 38.3 µM), usual class: inhibitors; AID 540303; active = well fitted inhibition curve with a large enough effect; inconclusive = small, poorly fitted or top-dose-only effect; inactive = no such curve, though single readings can be large or run the other way; tested in mouse RAW 264.7 cells; also: nearly all actives have a fitted effect of over 55% in size
GLP1R cytotox – cytotoxic in the GLP-1 receptor inverse agonist counter-screen. HEK293 cAMP-luciferase reporter cells, luminescence, 24 h. Potency, µM (top dose mostly 38.3 µM), most hits filed as inhibitors. 410,000 compounds, 0.13% hits;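 also: loss of luciferase light is scored as toxicity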
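Seeding density was 200 cells/uL; after overnight-length (12 h) culture, 23 nL compounds went on for 24 h at 37 °C. Readout used a luciferase detection reagent, luminescence taken after 12 min at room temperature.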
CCT modulator – changes cytosolic chaperonin activity. purified chaperonin ATPase assay, HTRF ADP detection, 30 min. 360,000 compounds, 0.3% hits. AID 651819. activity change, % (concentration not given with the values), hits read low; in the data active = activity change below about -30%
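Enzyme 40 or 20 nM (batch-dependent) in Tris pH 7.4/KCl/MgCl2/DTT; cpd 76 uM single point; ATP 10 uM; 30 min 37 °C; Transcreener ADP HTRF detection, 30 min RT; ratio 665/615.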
GLP-1R inv ag – GLP-1 receptor (human) inverse agonism; P43220; HEK293 GLP-1R CRE-luciferase, luminescence, 24 h; GLP-1R form is constitutively active; Potency, µM (highest dose often 38.3 µM), hits mostly inhibitors; 410,000 compounds, 1.6% hits; AID 624417; also: nearly all actives have a fitted effect of over 55% in size
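Constitutively active GLP-1R drives a cAMP-responsive luciferase in stably transfected HEK293 cells; test compounds are added after overnight (12 h) attachment and left 24 hr, and signal loss in luminescence marks inhibition.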
MmCpn inh – M. maripaludis TRiC chaperonin inhibition. Potency, µM (doses to about 76.9 µM), hits mostly inhibitors. purified Mm-Cpn ATPase, ADP Transcreener TR-FRET. 330,000 compounds, 0.031% hits; also: nearly all actives have a fitted effect of over 80% in size
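25 nM Mm-CPN + cpd, 10 min 37°C; + 10 uM ATP, 30 min 37°C; buffer 30 mM Tris pH 7.4, 100 mM KCl, 5 mM MgCl2, 1 mM DTT; Transcreener ADP HTRF detection 30 min RT.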
Of the large screens only hits and unclear results are named; the others gave an inactive call. Hits are enriched below; roughly 2.2% of the tested compounds scored in any of these assays. Unless noted, calls follow the shape of the dose curve; as a rule, active = well fitted curve in the direction sought with a large enough effect; inconclusive = small, poorly fitted or top-dose-only effect, or another doubt; inactive = no such curve, though single readings can be large; an effect the other way counts as inactive or inconclusive.

Cc1cc(C(=O)NCCN2CCN(c3cccc(Cl)c3)CC2)n(-c2ccccc2)n1	uPA surface inh inconclusive, GLP-1R inv ag 6.3µM
CC(Oc1ccccc1)C(=O)OCc1cc(=O)n2nc(C(C)C)sc2n1 (centres undefined)	none (no result: GLP1R ag, uPA surface inh, CCT modulator, MmCpn inh)
Cc1oc(-c2ccc(Cl)cc2)nc1CS(=O)CC(=O)NCCCN1CC(C)CC(C)C1 (centres undefined)	GLP1R cytotox inconclusive, GLP-1R inv ag 5.62µM
COc1cc2c(-c3ccc4cc[nH]c4c3)c(-c3ccsc3)oc(=O)c2cc1OC	none
Cc1nc2c(-c3ccc(F)cc3)cnn2c(N)c1-c1ccc(F)cc1	GLP-1R inv ag 2µM
COc1ccc(-c2csc(N(CCCN(C)C)C(=O)c3ccccc3Cl)n2)cc1	GLP1R cytotox inconclusive, GLP-1R inv ag inconclusive (no result: MmCpn inh)
COc1ccc(-c2nc(CS(=O)CC(=O)NC(C)CCc3ccccc3)c(C)o2)cc1OC (centres undefined)	none
Cc1ccc(C#CC[N+]2(CC#Cc3ccc(C)cc3)CCCCC2)cc1	uPA surface inh 7.1µM, GLP-1R inv ag inconclusive
CCN1CCN(c2cc(C)c3cc(NC(=S)NCCN(C)C)ccc3n2)CC1	GLP1R cytotox inconclusive, GLP-1R inv ag 3.5µM
COc1ccc(C(=O)/C(=C\c2sccc2C)c2nc3ccccc3o2)cc1	none (no result: GLP1R ag, uPA surface inh, GLP1R cytotox, CCT modulator, GLP-1R inv ag)
CCOc1ccc(CCNC(c2nnc(-c3ccccc3)o2)c2ccccc2Cl)cc1OCC (centres undefined)	GLP-1R inv ag 10µM (no result: GLP1R ag, uPA surface inh, CCT modulator, MmCpn inh)
O=C1CC(c2ccccc2)Sc2ccccc2N1Cc1ccc(F)cc1 (centres undefined)	GLP-1R inv ag inconclusive (no result: uPA surface inh, CCT modulator, MmCpn inh)
CC(C)CNC(=O)COC(=O)c1c2c(nc3ccccc13)/C(=C\c1cccs1)CC2	GLP-1R inv ag 4.5µM (no result: MmCpn inh)
Cc1ccc(-n2nc3c(=O)n(CCCC(=O)NC(C)c4ccccc4)nc(C)c3c2C)cc1 (centres undefined)	none (no result: GLP1R ag, uPA surface inh, CCT modulator, MmCpn inh)
CCOC(=O)C1(Cc2cccc(OC)c2)CCN(Cc2cccc3c2OCO3)CC1	GLP-1R inv ag 10µM
CC1Cc2cc(/C=C3/SC(=S)NC3=O)ccc2O1 (centres undefined)	GLP1R cytotox 10µM, GLP-1R inv ag inconclusive
CCOC(=O)c1cccc(NC(=O)c2cc(CN3CCOCC3)on2)c1	none (no result: GLP1R ag, uPA surface inh, CCT modulator, MmCpn inh)
COc1ccc(-c2c(C)nc3c(-c4ccccn4)cnn3c2N)cc1	GLP1R cytotox 10µM, GLP-1R inv ag inconclusive
Cc1cccc(CNC(=O)C2CCN(S(=O)(=O)c3cccc4nonc34)CC2)c1	none (no result: GLP1R ag, uPA surface inh, CCT modulator, MmCpn inh)
CCn1cc2nc(SCc3cccc(C(F)(F)F)c3)n(CCc3ccccc3)c(=O)c2n1	GLP-1R inv ag inconclusive (no result: GLP1R ag, uPA surface inh, CCT modulator, MmCpn inh)
Cc1ccc(CSCCNC(=O)CCSc2ccccc2)cc1	GLP-1R inv ag 10µM
COc1ccc(CCNC(=O)CCCn2c(=O)c3ccccc3n(CC(=O)Nc3cccc(C)c3)c2=O)cc1OC	none (no result: uPA surface inh, CCT modulator, MmCpn inh)
CCOC(=O)[C@H](CCc1ccccc1)N[C@@H](C)C(=O)N1C(=O)N(C)C[C@H]1C(=O)O	none (no result: uPA surface inh, GLP1R cytotox, CCT modulator, GLP-1R inv ag, MmCpn inh)
Cc1[nH]c2ccccc2c1C(c1ccccc1)c1ccc(Cl)s1 (centres undefined)	GLP-1R inv ag 10µM (no result: GLP1R ag, uPA surface inh, CCT modulator, MmCpn inh)
COc1ccc(-c2ccc3c(c2)S(=O)(=O)c2cccc(C(=O)N4CCN(C5CCCCC5)CC4)c2C3=O)cc1OC	uPA surface inh 3.2µM
COC(=O)c1cc2oc(C)cc2n1Cc1c(C)cc(C)cc1C	none (no result: GLP1R ag, uPA surface inh, CCT modulator, MmCpn inh)
O=C1c2ccccc2S(=O)(=O)N1Cc1nc2ccccc2s1	GLP-1R inv ag 4µM
CCn1c(SCC(=O)c2cc(C)n(-c3ccc(C(=O)OC)cc3)c2C)nnc1-c1cccnc1	GLP-1R inv ag 11.2µM
N#C/C(=N/Nc1ccc(OC(F)(F)F)cc1)C(N)=S	uPA surface inh 7.9µM, GLP1R cytotox inconclusive, GLP-1R inv ag inconclusive
Cn1c(=O)c(NC2CCCCC2)c2c3c(cccc31)C(=O)c1ccccc1-2	GLP-1R inv ag 10µM
O=C(OCc1nnc(-c2ccccc2)o1)c1ccc(-n2cnnn2)cc1	none
COC(=O)c1ccc(-n2c(C)cc(C(=O)CCl)c2C)cc1	uPA surface inh 6.31µM, GLP1R cytotox inconclusive
CCN(C(=O)COC(=O)/C(=C/c1ccccc1)n1nnnc1C)C1CCCCC1	CCT modulator -88, GLP-1R inv ag inconclusive
c1ccc(NN(Cc2ccccn2)c2ccccc2)cc1	GLP-1R inv ag inconclusive (no result: uPA surface inh, MmCpn inh)
COc1ccccc1OCCOc1ccc(C(=O)c2ccccc2)cc1	GLP-1R inv ag 8.9µM
O=C(CCS(=O)(=O)c1nc(-c2ccc3c(c2)OCO3)cc(C(F)(F)F)n1)Nc1ccccc1C(F)(F)F	GLP-1R inv ag inconclusive (no result: GLP1R ag, uPA surface inh, CCT modulator, MmCpn inh)
O=C(CC(c1ccccc1)c1ccccc1O)N1CCCC1 (centres undefined)	none
CCOC(=O)C1(CCCc2ccccc2)CCN(C(=O)CSC)CC1	GLP-1R inv ag inconclusive
CCOC(=O)c1c(NC(=O)Cc2ccccc2)sc2c1CC(C)(C)NC2(C)C	GLP1R ag inconclusive, uPA surface inh inconclusive, GLP-1R inv ag inconclusive
CCN1CCN(C(=O)c2ccc(-c3nc4ccccc4s3)s2)CC1	uPA surface inh inconclusive, GLP-1R inv ag inconclusive
COc1ccccc1Cc1nc2ccccc2nc1SCC(=O)N1CCN(c2ccccc2)CC1	none (no result: GLP1R ag, uPA surface inh, CCT modulator, MmCpn inh)
Clc1ccc(-c2cccc3nccn23)c(Cl)c1	CCT modulator -77 (no result: uPA surface inh, MmCpn inh)
COc1ccccc1Nc1cc2cc(Br)ccc2c(=O)[nH]1	uPA surface inh 3.2µM, GLP1R cytotox inconclusive, GLP-1R inv ag inconclusive (no result: MmCpn inh)
Cc1ccc(/C=N/NC(=O)c2ccc3c(c2)OCCO3)s1	GLP-1R inv ag inconclusive
O=C(NNc1ccc([N+](=O)[O-])cc1[N+](=O)[O-])c1ccco1	GLP1R cytotox 10µM, MmCpn inh inconclusive
Cc1cc(C(=O)OCc2nnc(-c3ccccc3)o2)c(C)n1-c1ccccc1	CCT modulator -127, GLP-1R inv ag inconclusive
O=C(Cc1ccccc1)Nc1ccc(-c2nnc(-c3ccco3)o2)cc1	none
O=c1[nH]c2cc(Cl)ccc2n(CCNc2ncc(C(F)(F)F)cc2Cl)c1=O	CCT modulator -67
CCN(CC)C(=O)CSc1nc(C)cc(-c2cccs2)c1C#N	CCT modulator -34.0
COc1ccccc1N1C(=O)CSC1=NC(=O)c1ccccc1	none
COc1ccc(-c2nc(Cn3c(SCc4ccc(C)cc4)nc4ccncc43)c(C)o2)cc1OC	uPA surface inh 8.91µM, GLP1R cytotox inconclusive, GLP-1R inv ag inconclusive
CSCCC(NC(=O)[C@H](Cc1c[nH]c2ccccc12)NC(=O)CNC(=O)[C@H](CCSC)NC(=O)[C@H](Cc1ccc(OS(=O)(=O)O)cc1)NC(=O)[C@@H](N)CC(=O)O)C(=O)N[C@@H](CC(=O)O)C(=O)N[C@@H](Cc1ccccc1)C(N)=O (some centres undefined)	none (no result: uPA surface inh, GLP1R cytotox, CCT modulator, GLP-1R inv ag, MmCpn inh)
COc1ccc(CC(=O)N(Cc2ccccc2)c2cccc(C)c2)cc1OC	GLP-1R inv ag inconclusive
O=c1[nH]c(Nc2ccccc2)cc2cc(Br)ccc12	uPA surface inh inconclusive (no result: MmCpn inh)
Cc1ccc(/C=C/c2onc(C)c2S(=O)(=O)N2CCC(C(=O)N(CCC(C)C)Cc3ccco3)CC2)cc1	none (no result: GLP1R ag, uPA surface inh, CCT modulator, MmCpn inh)
CCCC(=O)NCc1ccccc1Cl	none
Cc1sc(NC(=O)CSc2nnc(-c3ccc(F)cc3)o2)c(C#N)c1C	CCT modulator -50
